{"source": "PubChem BioAssay (NCI)", "note": "About 83,000 compounds went through this panel and 20% of them were active in at least one assay; those are over-represented in the sample as a whole.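 Plates (96-well) were seeded with cells, treated with compound at one concentration, and incubated for 48 hours before percent growth was determined.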 Unmarked numbers belong to inactive results. The source made the active and inactive calls. How the source made its calls: active means growth percent below 10; inactive means the rest."}
{"tested_on": "UO-31 renal", "experiment": "NCI-60 one-dose screen, 48 h (100 = growth as untreated, 0 = no growth, -100 = all killed)", "conditions": "10 µM unless noted"}
{"smiles": "CCOc1ccc(NC(=O)Nc2cc(C(C)C)ccc2C)cc1", "growth": "15.2%"}
{"smiles": "NS(=O)(=O)c1ccc(-n2nc(-c3ccc(Cl)cc3)ccc2=O)cc1", "growth": "91.7%"}
{"smiles": "COC(OC)C1(c2ccccc2)NC(=O)NC1=O", "note": "(centres undefined)", "growth": "101%"}
{"smiles": "CC1=C[S+](c2ccccc2)c2cccc3cc4ccccc4c1c23", "note": "(centres undefined)", "growth": "-39.5% (active)"}
{"smiles": "O=C(Nc1ccccc1F)Nc1ccccc1Cl", "growth": "98.2%"}
{"smiles": "O=C(C[n+]1ccccc1Cl)c1ccc2c(c1)CCCC2", "growth": "93.6%"}
{"smiles": "COc1cc(-c2nc3sc(C)cn3c2/C=C2\\C(=O)Nc3ccccc32)c(Br)c(OC)c1OC", "growth": "24.8%"}
{"smiles": "CC1(C)N=C(N)N=C(N)N1c1cccc(CCCCc2ccccc2)c1", "growth": "27.2%"}
{"smiles": "COc1ccc(/C=C2\\CS(=O)(=O)C/C(=C\\c3ccc(OC)cc3)C2=O)cc1", "growth": "-100% (active)"}
{"smiles": "CN1CCN(CC(O)COc2c(Br)c(Br)c(Br)c3c2OC(C)(C)C3)CC1", "note": "(centres undefined)", "growth": "-14.8% (active)"}
{"smiles": "CC1(C)N=C(N)N=C(N)N1c1ccc(OCC(=O)Nc2ccccc2)c(Cl)c1", "growth": "104%"}
{"smiles": "COc1ccc2c(c1)nnc1c3cccnc3[nH]c21", "growth": "-74.1% (active)"}
{"smiles": "CC(=O)N[C@@H](CNC(=O)c1cc(NC(=O)c2cc(NC(=O)c3cc(NC(=O)c4nccn4C)cn3C)cn2C)cn1C)CC(=O)Nc1cn(C)c(C(=O)Nc2cc(C(=O)Nc3cc(C(=O)Nc4cc(C(=O)NCCCN(C)CCCNC(=O)c5cccc(C(=O)O)c5)n(C)c4)n(C)c3)n(C)c2)n1", "growth": "77.1%"}
{"smiles": "Nc1ccc(S(=O)(=O)Nc2cc(I)cc(I)c2)cc1", "growth": "99.7%"}
